Test [1] is described as follows: NCI Yeast Anticancer Drug Screen. Data for the rad50 strain (AID 155).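 Note: 0% = growth of vehicle-only cultures of the same strain.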 The settings on record: S. cerevisiae rad50 strain growth inhibition, stronger effect = higher value. The gist of the method: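 Growth of the mutant yeast was measured after compound exposure and referenced to vehicle-treated cultures.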
Test [2] in a line: NCI Yeast Anticancer Drug Screen. Data for the mec2-1 strain (AID 157). The settings on record: S. cerevisiae mec2-1 strain, stronger effect = higher value. The gist of the method: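 mec2-1 yeast strain, carrying an alteration in DNA damage repair or cell cycle control, was exposed to compounds; growth inhibition was measured relative to vehicle-treated controls.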
Test [3] in a line: NCI Yeast Anticancer Drug Screen. Data for the sgs1 mgt1 strain (AID 161).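 Note: 0% = growth of cultures given vehicle only.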 Conditions: S. cerevisiae sgs1 mgt1 strain, stronger effect = higher value. Summed up:
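Growth of a repair-deficient yeast mutant was monitored after compound treatment and expressed as inhibition relative to vehicle-treated cultures.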

Test [4] in a line: NCI Yeast Anticancer Drug Screen. Data for the cln2 rad14 strain (AID 165).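 Note: 0% = growth equal to vehicle treated cultures.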 Conditions: S. cerevisiae cln2 rad14 strain, stronger effect = higher value. Summed up:
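Yeast carrying cln2 and rad14 alterations (cell cycle control and DNA damage repair) were exposed to compounds. Growth inhibition was measured against vehicle-treated controls.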

Test [5] is described as follows: NCI Yeast Anticancer Drug Screen. Data for the bub3 strain (AID 167). The settings on record: S. cerevisiae bub3 mutant strain, stronger effect = higher value. The gist of the method:
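Whole-cell yeast assay. The mutant strain was incubated with compounds, and growth inhibition was determined by comparison with vehicle-treated cells.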

Test [6] can be described thus: NCI Yeast Anticancer Drug Screen. Data for the mlh1 rad18 strain (AID 175). The settings on record: S. cerevisiae mlh1 rad18 strain growth inhibition, stronger effect = higher value. The gist of the method:
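Growth inhibition of the yeast strain was measured after compound exposure and expressed relative to vehicle-treated controls. The strain carries defined defects in DNA damage repair.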

[7] abbreviates: at 5.0 µM (retest, dose inferred, filed as 0.5).
Where [8] appears, read: at 50.0 µM (retest, dose inferred, filed as 5.0).

Molecules are shown by their SMILES. About 79,000 compounds went through this panel and 15% of them were active in at least one assay; those are over-represented in the sample as a whole. A number with no mark means an inactive call. Calls of active or inactive are those of the source. Cut-off read from the data, not from the text of the source: active = growth inhibition above about 70%; inactive = the rest.

Turning to `COc1cc(CNC(=O)CCCCCCCCCCSC#N)ccc1O`, the growth inhibition in test [1] (setting [7]) was 6%; in test [1] (setting [8]) it was 59%; in test [1] (at 50.0 µM), 82.1% (active); in test [2] (setting [7]), 5%; in test [2] (setting [8]) it was 43%; in test [2] (at 50.0 µM), 85.2% (active). In addition, the growth inhibition in test [3] (setting [7]) was 7%; in test [3] (setting [8]), 77% (active); in test [3] (at 50.0 µM) it was 83.6% (active); in test [4] (setting [7]), 1%; in test [4] (setting [8]) it was 76% (active); in test [4] (at 50.0 µM) it was 81% (active). Also, the growth inhibition in test [5] (setting [7]) was 0%; in test [5] (setting [8]), 82% (active); in test [5] (at 50.0 µM), 86.7% (active); in test [6] (setting [7]), 20%; in test [6] (setting [8]) it was 73% (active); in test [6] (at 50.0 µM), 81.2% (active).

`Nc1ncc(C(=O)c2ccccc2)cc1[N+](=O)[O-]`: the growth inhibition in test [1] (setting [7]) is -142%; in test [1] (setting [8]), -110%; in test [1] (at 50.0 µM), -5.7%; in test [2] (setting [7]) it was -44%; in test [2] (setting [8]) it was -37%; in test [2] (at 50.0 µM) it was 21.8%. Moreover, the growth inhibition in test [3] (setting [7]) is -61%; in test [3] (setting [8]) it was -45%; in test [3] (at 50.0 µM), -5.95%; in test [4] (setting [7]) it was -56%; in test [4] (setting [8]), -22%; in test [4] (at 50.0 µM) it was 38.9%. Besides, the growth inhibition was -76% in test [5] (setting [7]); -58% in test [5] (setting [8]); -2.9% in test [5] (at 50.0 µM); -138% in test [6] (setting [7]); -87% in test [6] (setting [8]); -0.8% in test [6] (at 50.0 µM).

For the molecule `N#CC1(C#N)C(C#N)(C#N)C12CCC2`, the growth inhibition was 4% in test [1] (setting [7]); 87% (active) in test [1] (setting [8]); 35.2% in test [1] (at 50.0 µM); 6% in test [2] (setting [7]); 88% (active) in test [2] (setting [8]); 49.8% in test [2] (at 50.0 µM). Besides, the growth inhibition was 6% in test [3] (setting [7]); 91% (active) in test [3] (setting [8]); 50.6% in test [3] (at 50.0 µM); 0% in test [4] (setting [7]); 65% in test [4] (setting [8]); -2.45% in test [4] (at 50.0 µM). For the same molecule, the growth inhibition is 7% in test [5] (setting [7]); 96% (active) in test [5] (setting [8]); 70% (active) in test [5] (at 50.0 µM); 2% in test [6] (setting [7]); 96% (active) in test [6] (setting [8]); 83.8% (active) in test [6] (at 50.0 µM).

On to `CN(C)c1ccccc1CN1CCCN(Cc2ccccc2N(C)C)C1`, for which the growth inhibition was -4% in test [1] (setting [7]); 7% in test [1] (setting [8]); 69.8% in test [1] (at 50.0 µM); 8% in test [2] (setting [7]); 26% in test [2] (setting [8]); 50% in test [2] (at 50.0 µM). Further, the growth inhibition was 1% in test [3] (setting [7]); 35% in test [3] (setting [8]); 75.2% (active) in test [3] (at 50.0 µM); 0% in test [4] (setting [7]); 2% in test [4] (setting [8]); 4.45% in test [4] (at 50.0 µM). Moreover, the growth inhibition in test [5] (setting [7]) was 2%; in test [5] (setting [8]), 6%; in test [5] (at 50.0 µM), 1.5%; in test [6] (setting [7]), 18%; in test [6] (setting [8]), 35%; in test [6] (at 50.0 µM), 63.3%.

Take `N=C(N)Sc1ccc([N+](=O)[O-])cc1Cl`: the growth inhibition in test [1] (setting [7]) was 45%; in test [1] (setting [8]) it was 94% (active); in test [1] (at 50.0 µM), 85.2% (active); in test [2] (setting [7]), 35%; in test [2] (setting [8]), 96% (active); in test [2] (at 50.0 µM) it was 86.8% (active). For the same molecule, the growth inhibition in test [3] (setting [7]) is 56%; in test [3] (setting [8]), 97% (active); in test [3] (at 50.0 µM) it was 90.3% (active); in test [4] (setting [7]), 36%; in test [4] (setting [8]) it was 89% (active); in test [4] (at 50.0 µM), 84.5% (active). Also, the growth inhibition in test [5] (setting [7]) was 40%; in test [5] (setting [8]) it was 59%; in test [5] (at 50.0 µM), 86.2% (active); in test [6] (setting [7]), 63%; in test [6] (setting [8]), 96% (active); in test [6] (at 50.0 µM) it was 85.7% (active).

With `Nc1ccc(C(=O)N/C(=C\C=C\c2ccco2)c2nc3c4c(ccc3[nH]2)C(=O)c2ccccc2C4=O)cc1`, the growth inhibition in test [1] (setting [7]) was 23%; in test [1] (setting [8]) it was 75% (active); in test [1] (at 50.0 µM), 90.8% (active); in test [2] (setting [7]), 1%; in test [2] (setting [8]) it was 28%; in test [2] (at 50.0 µM) it was 62.1%. Moreover, the growth inhibition in test [3] (setting [7]) is 3%; in test [3] (setting [8]), 35%; in test [3] (at 50.0 µM), 74.8% (active); in test [4] (setting [7]), 0%; in test [4] (setting [8]), 9%; in test [4] (at 50.0 µM) it was 44.7%. The growth inhibition in test [5] (setting [7]) is 2%; in test [5] (setting [8]) it was 22%; in test [5] (at 50.0 µM), 31.9%; in test [6] (setting [7]) it was 10%; in test [6] (setting [8]), 12%; in test [6] (at 50.0 µM) it was 90.5% (active).

As to `C[N+](C)(C)CCN(Cc1cccs1)c1ccccn1`, the growth inhibition in test [1] (setting [7]) is -2%; in test [1] (setting [8]) it was -9%; in test [1] (at 50.0 µM) it was 20.2%; in test [2] (setting [7]), 8%; in test [2] (setting [8]), -16%; in test [2] (at 50.0 µM) it was 29.9%. Besides, the growth inhibition is 2% in test [3] (setting [7]); -20% in test [3] (setting [8]); -37.8% in test [3] (at 50.0 µM); -27% in test [4] (setting [7]); -111% in test [4] (setting [8]); 72.2% (active) in test [4] (at 50.0 µM). Besides, the growth inhibition is -4% in test [5] (setting [7]); -10% in test [5] (setting [8]); -4.2% in test [5] (at 50.0 µM); -3% in test [6] (setting [7]); -13% in test [6] (setting [8]); -2.15% in test [6] (at 50.0 µM).

Consider `O=C(O)/C=C/c1c2ccccc2cc2ccccc12`, for which the growth inhibition was 41% in test [1] (setting [7]); 96% (active) in test [1] (setting [8]); 97.1% (active) in test [1] (at 50.0 µM); 16% in test [2] (setting [7]); 98% (active) in test [2] (setting [8]); 96.5% (active) in test [2] (at 50.0 µM). For the same molecule, the growth inhibition in test [3] (setting [7]) was 27%; in test [3] (setting [8]), 97% (active); in test [3] (at 50.0 µM) it was 94.7% (active); in test [4] (setting [7]) it was 9%; in test [4] (setting [8]), 96% (active); in test [4] (at 50.0 µM) it was 96.9% (active). Besides, the growth inhibition was 71% (active) in test [5] (setting [7]); 96% (active) in test [5] (setting [8]); 97.3% (active) in test [5] (at 50.0 µM); 47% in test [6] (setting [7]); 97% (active) in test [6] (setting [8]); 97.5% (active) in test [6] (at 50.0 µM).

As for `O=C(O)/C(=C\c1cc(I)c(O)c(I)c1)c1ccc(I)cc1`, the growth inhibition in test [1] (setting [7]) was 3%; in test [1] (setting [8]), 39%; in test [1] (at 50.0 µM), 88.3% (active); in test [2] (setting [7]), 42%; in test [2] (setting [8]) it was 70% (active); in test [2] (at 50.0 µM), 80.6% (active). The growth inhibition in test [3] (setting [7]) is 34%; in test [3] (setting [8]) it was 75% (active); in test [3] (at 50.0 µM), 91.8% (active); in test [4] (setting [7]), 19%; in test [4] (setting [8]), 70% (active); in test [4] (at 50.0 µM), 82.7% (active). The growth inhibition was 3% in test [5] (setting [7]); 59% in test [5] (setting [8]); 48% in test [5] (at 50.0 µM); 37% in test [6] (setting [7]); 76% (active) in test [6] (setting [8]); 80.8% (active) in test [6] (at 50.0 µM).

In the case of `CCCC(=O)N(C(=O)CCC)C1=C(Cl)C(=O)c2ccccc2C1=O`, the growth inhibition is 55% in test [1] (setting [7]); 64% in test [1] (setting [8]); 29.9% in test [1] (at 50.0 µM); 95% (active) in test [2] (setting [7]); 95% (active) in test [2] (setting [8]); 83.1% (active) in test [2] (at 50.0 µM). In addition, the growth inhibition was 56% in test [3] (setting [7]); 72% (active) in test [3] (setting [8]); 75.1% (active) in test [3] (at 50.0 µM); 33% in test [4] (setting [7]); 65% in test [4] (setting [8]); 74.2% (active) in test [4] (at 50.0 µM). Also, the growth inhibition in test [5] (setting [7]) was 91% (active); in test [5] (setting [8]), 98% (active); in test [5] (at 50.0 µM) it was 87.4% (active); in test [6] (setting [7]) it was 48%; in test [6] (setting [8]), 64%; in test [6] (at 50.0 µM) it was 86.6% (active).

Source of the values: PubChem BioAssay (NCI).
